Several values for one entry are separate records, joined by “and”; a condition that tells them apart may be missing. Identical values can stand only once. Compounds without any hit were thinned out: in the full panel of roughly 83,000, 20% have a hit.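 Results are percent growth after 48 hours of single-concentration exposure. 100 means growth as in untreated cells, lower positive values show inhibition; negative values down to -100 show cell death.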 Activity calls are given as the source filed them. The calls were made as follows: active = growth percent below 10; inactive = the rest.
Tested on: MDA-MB-468 breast
Experiment: NCI-60 one-dose screen, 48 h (100 = growth as untreated, 0 = no growth, -100 = all killed)
Details: 10 µM unless noted

SMILES | growth
COc1ccc2c(c1)nc(N)c1c3ccccc3cn21 | 58.5% (inactive)
COc1ccc(-c2noc(C(=O)O)c2-c2cc(OC)c(OC)c(OC)c2)cc1 | 24.7% (inactive)
C=CCn1c(SCC(=O)Nc2ccc(C(=O)/C=C/c3ccc(C)cc3)cc2)nnc1-c1c[nH]c2ccccc12 | 85.3% (inactive)
C=C1C(=O)O[C@H]2[C@H]1CC/C(COC(=O)c1ccc(C(=O)O)s1)=C\CC[C@@]1(C)O[C@@H]21 | -46.7% (active)
O=C(CSc1nc2ccccc2c(=O)n1-c1ccccc1)Nc1cccc(C(=O)/C=C/c2ccccc2Cl)c1 | 113% (inactive)
COc1ccc(C(O)c2cc3c(N)c(C(=O)Nc4cccc(OC)c4)sc3nc2C)cc1 (stereo not given) | 5.65% (active)
Cc1cc(-c2cc(C)c(O)c(C)c2)cc(C)c1O | 26.1% (inactive)
O=C(N/N=C/c1ccc(Cl)cc1)c1ccc(C(F)(F)F)nc1Nc1cccc(C(F)(F)F)c1 | 16.7% (inactive)
O=Nc1ccc(NO)c2ccccc12 | 73.7% (inactive)
CCN1CCN(CC(=O)Nc2nc3ccc(NCc4ccc(C)cc4)cc3s2)CC1 | 68.2% (inactive)
O=C(Oc1ccc(CO[N+](=O)[O-])cc1)c1ccccc1 | -67.7% (active)
Cn1cc(-c2nc(N)nnc2-c2c[nH]c3ccc(Br)cc23)c2cc(Br)ccc21 | 6.33% (active)
COc1ccc(C2[C@@H](Cl)C(=O)N2c2cc(OC)c(OC)c(OC)c2)cc1Cl (stereo not given in full) | 2.32% (active)
CN(C)c1nc(-c2cccs2)n2nc(-c3ccco3)cc2n1 | 7.52% (active)
Nc1nc(N(Cc2ccccc2)c2ccccc2)c2cn[nH]c2n1 | 33.3% (inactive)
COc1ccc(-c2cc(C(=O)Nc3nc4cc(C)c(C)cc4s3)nc3cc(-c4ccccc4)nn23)cc1OC | 109% (inactive)
CCCn1cnc2c(c1=N)C(c1ccc(F)cc1)c1sc3c(F)cccc3c1O2 (stereo not given) | 58.4% (inactive)
Clc1ccc(/C=N/Nc2nc3ccccc3s2)c(Cl)c1 | 89.3% (inactive)
COc1cc(C2CC(c3cccc(Nc4ccnc5cc(Cl)ccc45)c3)=NN2c2ccc(Cl)cc2)cc(OC)c1OC (stereo not given) | 74.4% (inactive)
COc1cc(C2CC(c3ccc(C)cc3)=NN2C=O)ccc1Oc1nc2c(c(=O)n(C)c(=O)n2C)n1C (stereo not given) | 73.8% (inactive)

SMILES | growth
Nc1ncnc2c1N=C(c1ccc3c(c1)OCO3)CC(c1cccc(Nc3ccnc4cc(C(F)(F)F)ccc34)c1)N2 (stereo not given) | 86.6% (inactive)
COc1cc(-c2ccc[nH]2)[nH]c1/C=C1\N=C(C)C(C(=O)NC(C)C)=C1C | 44% (inactive)
CCOc1cc(/C=N\NC(=O)N/N=C/c2ccc(O)c(OCC)c2)ccc1O | 3.75% (active)
COc1cc2c(cc1OC)C(C)N(S(N)(=O)=O)CC2 (stereo not given) | 99.6% (inactive)
Cc1ccc(S(=O)(=O)C2=C3C(=C(c4ccccc4)c4ccccc43)CN(S(=O)(=O)c3ccc(C)cc3)C2)cc1 | 51% (inactive)
NC1CCC(C(=O)O)CC1 (stereo not given) | 99.8% (inactive) and 107% (inactive)
C/C(=N\O)c1ccc(NC(=O)CSc2nnc(-c3ccccc3)n2-c2ccccc2)cc1 | 75.4% (inactive)
Cc1ccc(C(F)(F)F)cc1N1CCN(C(=O)[C@H]2C[C@H]2c2ccc(C(F)(F)F)nc2)CC1 | 65.6% (inactive)
CN(C)c1ccc(/C=C/c2c(F)cccc2F)cc1 | 81.3% (inactive)
Cc1c2cc[nH]c(=O)c2c(C)c2c1[nH]c1ccc(OC(=O)c3ccccc3)cc12 | 12.6% (inactive)
CCCCCCCCN(CCCCCCCC)CCCCCCNc1cc(OC)cc2cccnc12 | 68.2% (inactive)
O=C(Nc1nc(-c2ccccc2Cl)cs1)c1cc(-c2ccc(Cl)cc2)nc2ccc(Cl)cc12 | 89.4% (inactive)
O=C1/C(=C/c2c[nH]c(=O)[nH]c2=O)SC(=S)N1Cc1ccccc1 | 109% (inactive)
Cc1ccc(C(=O)Nc2cccc(F)c2)cc1NC(=O)C1(c2ncnc3[nH]ccc23)CC1 | 85.8% (inactive)
O=C1OCC2=C1C(c1cccc(F)c1)c1cc3c(cc1N2CCO)OCO3 (stereo not given) | 8.27% (active)
CC(C)NC(=O)OCc1c(COC(=O)NC(C)C)c(-c2ccc(Cl)c(Cl)c2)n2c1SCC2 | -73.9% (active)
CN(C)S(=O)(=O)c1oc(-c2ccccc2)nc1C#N | 35% (inactive)
Nc1c(C(=O)Nc2cccc3ccccc23)sc2nc3c(cc12)CCCCC3 | 37.1% (inactive)
COc1ccc(CCN2C(=O)C(C)(C)SC2=S)cc1OC | 105% (inactive)
CCc1ccc(CNc2ccc(N3CCOCC3)c(C(=O)O)c2)cc1 | 101% (inactive)
